Experimental data from PubChem BioAssay AID652058 (Broad Institute, 2013).
Among all 1,200 compounds or so, about 870 (72%) were called active. Another 3% or so got no clear call; they are omitted.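 Rule for the calls: active = every test run fits a falling curve whose half-maximal concentration is at most twice the top valid dose; inconclusive = runs disagree, or flat 30 to 70% inhibition, or poor fit; inactive = every run inactive: flat, rising or weaker potency.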 The set was probably picked from earlier hits. A selection follows. Potency and affinity values are given separately.

Assay: ZM109 Env clade C HIV-1 fusion inhibitors, dose response, HeLa effector, CEM target cells, luciferase, cherry-pick (AID 652058);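 note: 0% = neutral control wells and -100% = maraviroc 300 nM wells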
Conditions: HeLa Env/CEM cell fusion, 16-24 h; series mostly up to 35 µM; activity change, negative = inhibition: at the top concentration

Activity change, negative = inhibition, inactive:
C=CCN1C(=S)CC(c2ccccc2)=Nc2ccccc21 30.2%, CC1CCCN(C(=O)c2ccc(S(=O)(=O)N3CCC(c4nc5ccccc5s4)CC3)cc2)C1 (centres undefined) -24.4%, CS(=O)(=O)Nc1ccc2c(c1)[C@H]1C[C@H](CC(=O)N3CCc4ccccc4C3)O[C@H](CO)[C@H]1O2 1.72%, CS(=O)(=O)Nc1ccc2c(c1)[C@H]1C[C@H](CC(=O)NCc3ccc(-c4ccccc4)cc3)O[C@H](CO)[C@H]1O2 19.1%, CS(=O)(=O)Nc1ccc2c(c1)[C@@H]1C[C@@H](CC(=O)N3CCc4ccccc4C3)O[C@H](CO)[C@@H]1O2 2.24%, CCN(c1nc(N)c(C(=O)N=C(N)N)nc1Cl)C(C)C -2.13% [at 16 µM], CCN(CC)CCN(C(=O)c1cc(Cl)sc1Cl)c1nc2cc3c(cc2s1)OCO3 21.8%, CCC(=O)N(C)C(c1ccccc1Cl)c1nnnn1-c1c(C)cccc1C (centres undefined) 35.5%, O=C(O)C[C@@H]1C=C[C@H](NC(=O)Nc2ccccc2)[C@H](CO)O1 15.4%, O=C(O)C[C@@H]1C=C[C@@H](NC(=O)Nc2ccccc2)[C@H](CO)O1 80%, Cc1nc2ccccc2c2oc(C(=O)NCc3ccc4c(c3)OCO4)cc12 115%, O=C(Nc1ccc(Cl)cc1)C1CCCN(C2=NS(=O)(=O)c3ccccc32)C1 (centres undefined) -20.3% [at 16 µM], C[C@H]1CN([C@@H](C)CO)C(=O)Cc2cc(NS(=O)(=O)c3ccccc3)ccc2O[C@@H]1CN(C)Cc1ccc(Cl)c(Cl)c1 -31.9%, COc1cc(-c2c(-c3cc(OC)c(OC)c(OC)c3)noc2C)ccc1F 138%, COCCCn1c(-c2ccc(S(=O)(=O)N3CCOCC3)cc2)csc1=Nc1ccccc1 -3.14%, O=C(Nc1nc(COc2ccccc2)cs1)C12CC3CC(CC(C3)C1)C2 -16.3%, CC1Cc2cc(-c3csc(NC(=O)Cc4cccs4)n3)ccc2N1S(C)(=O)=O (centres undefined) 102% [at 16 µM], COc1ccc(S(=O)(=O)n2ccc(-c3ccc(OCCN(C)c4ccccn4)cc3)n2)cc1 7.14% [at 16 µM], O=C(c1ccccc1F)N1CCN(Cc2cccc(Cl)c2)CC1 -9.33%, COc1ccccc1S(=O)(=O)Cc1ccc(C(=O)N2CCN(c3cccc(Cl)c3)CC2)o1 188% [at 16 µM], COc1ccc(OCC(=O)Nc2ccccc2N2CCCCC2)cc1 271%, CCOC(=O)C1CCN(C(=O)c2ccc3c(c2)C(=O)N(c2ccccc2C)C3=O)CC1 41%, Cc1cc(Cl)ccc1OCC(=O)NNC(=O)C1CSC2(C)CCC(=O)N12 (centres undefined) 14.6%, CS(=O)(=O)N1CCN(c2ccccc2NC(=O)C(c2ccccc2)c2ccccc2)CC1 -0.512%, O=C(c1ccc(Cl)s1)N1CCN(c2nc3ccccc3s2)CC1 -41.6%, CCOC(=O)c1cccc(NS(=O)(=O)c2ccc(NC(C)=O)cc2)c1 61.5%, O=C(Nc1ccc(CN2CCS(=O)(=O)CC2)cc1)c1ccc(C(F)(F)F)cc1 -27.4%, O=C(Nc1cc2c3c(c1)CC(=O)N3CCC2)c1ccc(Cl)cc1 162%, C=CC[n+]1c(-c2ccc(C)cc2)csc1NNC(=O)Nc1ccccc1 -55.6% [at 16 µM], Cc1noc(C)c1S(=O)(=O)N(C)C[C@H]1Oc2ccc(NC(=O)Nc3ccccc3)cc2CC(=O)N([C@H](C)CO)C[C@H]1C 18%, N#C/C(=N\Nc1ccc(Cl)cc1)C(=O)c1ccccc1 7.69%, CCCn1c(=S)[nH]c2cc(C(=O)N3CCCC(C(=O)OCC)C3)ccc2c1=O (centres undefined) -20.2%, CN(C(=O)c1cccc(NC(=O)Cc2cccc(NC(=O)C3CCCN(C(=O)C4CCC4)C3)c2)c1)C1CCC1 (centres undefined) -13.5%, COc1ccc(S(=O)(=O)N2CCCCC2)cc1NC(=O)CN(Cc1ccco1)Cc1ccco1 -3.11%, CCc1cc2c(NCc3ccco3)ncnc2s1 -21.6%, O=C(COC(=O)c1ncc(Cl)c(Cl)c1Cl)NCc1cccs1 -0.439%, COc1ccc(-c2cc(=O)oc3c(C)c(O)ccc23)cc1 -27.8%, COc1cccc(S(=O)(=O)N(C)C[C@@H]2Oc3cc(C#CCC(C)C)ccc3S(=O)(=O)N([C@H](C)CO)C[C@@H]2C)c1 -39.7%, COc1cccc(S(=O)(=O)N(C)C[C@H]2Oc3cc(C#CCC(C)C)ccc3S(=O)(=O)N([C@H](C)CO)C[C@H]2C)c1 -3.45%, COc1ccc(OC)c(-c2cc(C(=O)Nc3c(C)nn(Cc4ccc(Cl)cc4)c3C)no2)c1 14.8%, CC(Cl)=CCn1c(NCCc2ccccc2)nc2c1c(=O)n(C)c(=O)n2C -36.6% [at 16 µM], C[C@@H]1CN([C@@H](C)CO)C(=O)c2cc(NC(=O)c3ccncc3)ccc2O[C@@H]1CN(C)Cc1ccncc1 10.1%, C[C@@H]1CN([C@@H](C)CO)C(=O)c2cc(NC(=O)c3ccncc3)ccc2O[C@H]1CN(C)Cc1ccncc1 5.72%, CCCCNC(=O)C[C@H]1C[C@@]2(C(=O)OC)C(=C[C@H](C(C)(C)C)O[C@@H]2C)N(Cc2ccc3c(c2)OCO3)C1=O -40%, CC(C)OCCCn1c(=S)[nH]c2ccc(N3CCOCC3)cc2c1=O -35.9%, COCCn1c(=S)[nH]c2cc(C(=O)N3CCN(Cc4ccc5c(c4)OCO5)CC3)ccc2c1=O 5.41%, O=S(=O)(c1ccccc1Cl)N1CCCC1c1nc(-c2ccc(Cl)cc2)no1 (centres undefined) -56.4%, CCS(=O)(=O)N[C@H]1CC[C@@H](CC(=O)NCc2ccc(Cl)cc2)O[C@@H]1CO 50.7%, O=C(C[C@@H]1C=C[C@@H](NC(=O)Nc2ccc3c(c2)OCO3)[C@H](CO)O1)NCc1ccc(F)cc1 -30.8%, Nc1c(S(=O)(=O)c2ccccc2)cnc2c(-c3ccc(F)cc3)cnn12 133%, COc1ccc(OC)c(NC(=O)COc2ccc3c(c2)CCC3)c1 0.146%, COc1ccc(S(=O)(=O)NNC(=O)C2Cc3c(ccc4ccccc34)O2)cc1 (centres undefined) -56.4%, COc1ccc(CCNC(=O)COC(=O)c2cccn2C)cc1 -31.2%, COc1ccc(CCCC(=O)NCCc2ccccc2)c(C)c1 33%, Cc1[nH]nc2c1C1(C(=O)N(Cc3ccc(Cl)cc3)c3ccccc31)C(C#N)=C(N)O2 (centres undefined) -29.2%, Cc1ccccc1OCCCCn1cnc2ccccc21 23.8% [at 16 µM], O=C(Nc1ccncc1)c1ccc(Cl)c(S(=O)(=O)N2CCc3ccccc32)c1 36.8% [at 16 µM], Cc1ccc(C(=O)NCc2ccccn2)cc1S(=O)(=O)N1CCCCC1 -1.12%, COc1cccc(/C=N/NC(=O)CC2C(=O)NN=C2C)c1O (centres undefined) 14.3%, O=C(C[C@@H]1CC[C@@H](NC(=O)c2ccncc2)[C@H](CO)O1)NCCc1ccncc1 83%, CN(C)CC(=O)Nc1ccc2c(c1)[C@H]1C[C@H](CC(=O)NCc3cccc(F)c3)O[C@@H](CO)[C@H]1O2 113%, CCCCn1c(CN(C)Cc2ccccc2)nc2c1c(=O)n(C)c(=O)n2C 78.3%, CC(C)n1c(NCCc2ccccc2)nc2c1c(=O)n(C)c(=O)n2C -21.3%, CC1CN(S(=O)(=O)c2cc(C(=O)NCCC3=CCCCC3)ccc2Cl)CC(C)O1 (centres undefined) -20.5% [at 16 µM], Cc1cc(C)c(CN2CCN(C(=O)Cn3ccc(NC(=O)OCc4ccccc4)nc3=O)CC2)c(C)c1 16.7%, CC(c1nc2ccccc2c(=O)[nH]1)N(C)CCOc1ccc(Cl)cc1 (centres undefined) -27%, CNC[C@@H]1Oc2ccc(NS(C)(=O)=O)cc2CC(=O)N([C@H](C)CO)C[C@H]1C 26.6%, COCC(=O)N(C)C[C@H]1Oc2ncc(Br)cc2C(=O)N([C@H](C)CO)C[C@H]1C -6%, C[C@H]1CN([C@@H](C)CO)C(=O)c2cccc(NC(=O)Nc3ccc(C(F)(F)F)cc3)c2O[C@H]1CN(C)S(=O)(=O)c1ccccc1 108%, O=C(c1cc(COc2cccc(C(F)(F)F)c2)on1)N1CCC(c2ccncc2)CC1 -30.2%, Clc1ccc(-c2noc(CSc3nnc(-c4ccncc4)n3-c3ccccc3)n2)cc1 4.75%, CC1=C(C(=O)OCc2ccc3c(c2)OCO3)C(c2ccc(F)cc2)NC(=O)N1 (centres undefined) 103%, Cc1nn(C)c(Cl)c1NC(=O)OCc1ccc(Cl)cc1Cl -7.87%, CCNC(=O)C[C@@H]1CC[C@@H]2[C@@H](COc3ccc(NC(=O)Cc4cccs4)cc3C(=O)N2C)O1 -19.1%, CCNC(=O)C[C@H]1CC[C@@H]2[C@@H](COc3ccc(NC(=O)Cc4cccs4)cc3C(=O)N2C)O1 58.5%, Cc1nn(C)cc1NC(=O)C[C@H]1CC[C@@H]2[C@@H](COc3ccc(NC(=O)C4CCC4)cc3C(=O)N2C)O1 37.5%, CCNC(=O)Nc1ccc2c(c1)C(=O)N(C)[C@@H]1CC[C@@H](CC(=O)NCC3CCCCC3)O[C@@H]1CO2 15.7%, CN(C)CCCNC(=O)[C@H]1[C@H](CO)[C@H]2Cn3c(ccc(C4=CCCC4)c3=O)[C@H]2N1CCC(F)(F)F 15.1%, CNC[C@H]1Oc2c(NC(=O)Nc3ccc4c(c3)OCO4)cccc2C(=O)N([C@H](C)CO)C[C@@H]1C 38.3%, C[C@H](CO)N1C[C@H](C)[C@H](CN(C)Cc2ccccc2)Oc2c(NC(=O)Nc3ccc4c(c3)OCO4)cccc2C1=O 203%, C#CCn1c(=O)c2c(ncn2C)n(C)c1=O -4.65%, COc1cccc(CNC(=O)C[C@@H]2C=C[C@H](NC(=O)C3CCC3)[C@H](CO)O2)c1 110%, Cc1ccc(-c2ccc3c(c2)O[C@H](CN(C)Cc2cccnc2)[C@@H](C)CN([C@H](C)CO)S3(=O)=O)cc1 -40.8%, Cc1ccc(-c2ccc3c(c2)O[C@@H](CN(C)Cc2cccnc2)[C@H](C)CN([C@H](C)CO)S3(=O)=O)cc1 -45.1%, Cc1cc(C)c(CN2CCN(C(=O)Cn3cnc4c(NCc5ccccc5)ncnc43)CC2)c(C)c1 -15.2%, N#Cc1ccc(CN2CCN(C(=O)CNC(=O)Cc3cccc4ccccc34)CC2)cc1 -37.4%, CSc1ncccc1C(=O)OCC(=O)Nc1ccc(C)c(S(=O)(=O)N2CCOCC2)c1 20.5%, O=C(OCCOc1cccc(Cl)c1)c1cc(S(=O)(=O)N2CCCCC2)ccc1N1CCOCC1 -9.55%, Nc1ccc(S(=O)(=O)c2ccc(N3CCOCC3)c(N)c2)cc1 -15.2%
